Some test systems named below: NCI-H23 lung; NCI-H226 lung; NCI-H322M lung; HOP-62 NSCLC; NCI-H460 lung; HOP-92 NSCLC; NCI-H522 lung; A549/ATCC NSCLC; 786-0 renal; COLO 205 colon.
Holding throughout (experiment): NCI-60 one-dose screen, 48 h (100 = growth as untreated, 0 = no growth, -100 = all killed)
Common to all, as to conditions: 10 µM unless noted

“And” between values parts separate entries of the source, which are not always exact repeats. Equal entries are not always repeated. This is part of a sample that, as a whole, favours compounds with a hit. Of some 83,000 tested, about 20% had one in any assay.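 Method: cells in 96-well plates; compound added at one concentration; 48 h incubation; percent growth measured; values under 10 scored active.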 The source made the active and inactive calls.

In the case of `Cc1nc2sc(C(=O)Nc3cccc4ccccc34)c(N)c2cc1C(=O)/C=C/c1ccccc1`, the growth in the experiment on NCI-H23 lung was 9.08% (active); in the experiment on NCI-H226 lung, -59.4% (active); in the experiment with NCI-H322M lung it was 24% (inactive); in the experiment with HOP-62 NSCLC it was -21.1% (active); in the experiment with NCI-H460 lung, -34.2% (active); in the experiment on HOP-92 NSCLC, 28.3% (inactive). Moreover, the growth was -33.4% (active) with NCI-H522 lung, 12.9% (inactive) with A549/ATCC NSCLC, -55.5% (active) with 786-0 renal and -15% (active) with COLO 205 colon.

Take `N=C(N)SCc1c2ccccc2c(CSC(=N)N)c2ccccc12`: the growth with NCI-H23 lung is 54.4% (inactive); in the experiment on NCI-H226 lung, 71.2% (inactive); in the experiment with NCI-H322M lung, 103% (inactive); in the experiment with HOP-62 NSCLC, 55.5% (inactive); in the experiment with NCI-H460 lung, 34.4% (inactive); in the experiment on HOP-92 NSCLC, 32.2% (inactive). For the same compound, the growth in the experiment on NCI-H522 lung is 31.2% (inactive); with A549/ATCC NSCLC it was 65.9% (inactive); in the experiment on 786-0 renal it was 47.7% (inactive); in the experiment with COLO 205 colon it was 66.1% (inactive).

Take `COC1=CC(=O)C(OC)=C(O)C1=O`: the growth is 99.1% (inactive) in the experiment with NCI-H23 lung; 102% (inactive) in the experiment with NCI-H226 lung; 93.8% (inactive) with NCI-H322M lung; 97.9% (inactive) with HOP-62 NSCLC; 106% (inactive) in the experiment with NCI-H460 lung; 106% (inactive) in the experiment on HOP-92 NSCLC. Also, the growth with NCI-H522 lung is 96.5% (inactive); in the experiment on A549/ATCC NSCLC it was 105% (inactive); in the experiment with 786-0 renal, 95.7% (inactive); in the experiment with COLO 205 colon, 103% (inactive).

Consider `COc1ccc2c(c1)c(C(=O)c1nc(-c3cn(C)c4ccccc34)no1)cn2C`, for which the growth is 94.6% (inactive) in the experiment with NCI-H23 lung; 83% (inactive) with NCI-H226 lung; 86.5% (inactive) with NCI-H322M lung; 92.5% (inactive) in the experiment with HOP-62 NSCLC; 101% (inactive) with NCI-H460 lung; 110% (inactive) in the experiment with HOP-92 NSCLC. The growth in the experiment on NCI-H522 lung was 69.6% (inactive); with A549/ATCC NSCLC it was 90.7% (inactive); in the experiment on 786-0 renal, 107% (inactive); with COLO 205 colon, 97.7% (inactive).

For the compound `COC(=O)c1nc(-c2ccc(C)cc2)oc1Sc1ccc(C)cc1`, the growth with NCI-H23 lung is 105% (inactive); in the experiment with NCI-H226 lung it was 104% (inactive); with NCI-H322M lung, 99.2% (inactive); with HOP-62 NSCLC, 94% (inactive); in the experiment on NCI-H460 lung, 107% (inactive); in the experiment on HOP-92 NSCLC, 87.9% (inactive). The growth with NCI-H522 lung is 78.7% (inactive); in the experiment with A549/ATCC NSCLC it was 97.6% (inactive); in the experiment with 786-0 renal, 95.7% (inactive); with COLO 205 colon, 102% (inactive).

As to `COC1/C=C/OC2(C)Oc3c(C)c(O)c4c(O)c(c(C=NOC(c5ccccc5)c5ccccc5)c(O)c4c3C2=O)NC(=O)/C(C)=C/C=C/C(C)C(O)C(C)C(O)C(C)C(OC(C)=O)C1C` (stereo not given), the growth is 21.8% (inactive) in the experiment with NCI-H23 lung; 20.3% (inactive) in the experiment on NCI-H226 lung; 47.4% (inactive) in the experiment with NCI-H322M lung; -89.5% (active) in the experiment on HOP-62 NSCLC; 2.85% (active) in the experiment on NCI-H460 lung; -8.12% (active) with HOP-92 NSCLC. The growth is 13% (inactive) in the experiment on NCI-H522 lung, 16.3% (inactive) in the experiment with A549/ATCC NSCLC, 12.2% (inactive) in the experiment on 786-0 renal and -88.2% (active) in the experiment with COLO 205 colon.

With `O=c1oc2c(Br)cc(Br)cc2cc1-c1cc(-c2ccc(-c3cc(-c4cc5cc(Br)cc(Br)c5oc4=O)nc(-c4cc5cc(Br)cc(Br)c5oc4=O)c3)cc2)cc(-c2cc3cc(Br)cc(Br)c3oc2=O)n1`, the growth is 96.5% (inactive) in the experiment on NCI-H23 lung; 102% (inactive) in the experiment on NCI-H226 lung; 97.3% (inactive) with NCI-H322M lung; 104% (inactive) in the experiment on HOP-62 NSCLC; 105% (inactive) in the experiment on NCI-H460 lung; 108% (inactive) in the experiment on HOP-92 NSCLC. For the same compound, the growth in the experiment with NCI-H522 lung was 86.8% (inactive); with A549/ATCC NSCLC it was 105% (inactive); with 786-0 renal, 111% (inactive); with COLO 205 colon it was 110% (inactive).

For the compound `Nc1nc(Nc2cccnc2)sc1C(=O)c1ccccc1F`, the growth was 37.9% (inactive) with NCI-H23 lung; 24.4% (inactive) with NCI-H226 lung; 54.7% (inactive) in the experiment with NCI-H322M lung; 21.2% (inactive) with HOP-62 NSCLC; 21.7% (inactive) with NCI-H460 lung; 51.8% (inactive) in the experiment with HOP-92 NSCLC. For the same compound, the growth in the experiment with NCI-H522 lung was 71.4% (inactive); with A549/ATCC NSCLC, 27% (inactive); in the experiment on 786-0 renal it was 18.2% (inactive); in the experiment on COLO 205 colon, 20.5% (inactive).

In the case of `Cc1c(O)c(O)cc2c3c(oc12)CC(c1ccc2c(c1)OCO2)CC3=O` (stereo not given), the growth was 83.4% (inactive) with NCI-H23 lung; 81.2% (inactive) in the experiment with NCI-H226 lung; 90.1% (inactive) with NCI-H322M lung; 75.2% (inactive) in the experiment with HOP-62 NSCLC; 93.7% (inactive) in the experiment on NCI-H460 lung; -37.4% (active) in the experiment with HOP-92 NSCLC. Further, the growth was 53.3% (inactive) in the experiment with NCI-H522 lung, 93.8% (inactive) in the experiment with A549/ATCC NSCLC, 100% (inactive) in the experiment with 786-0 renal and 103% (inactive) in the experiment on COLO 205 colon.

Consider `Cn1c(=O)c2c(nc(Nc3cc(=O)[nH]c(=O)[nH]3)n2Cc2ccccc2)n(C)c1=O`, for which the growth in the experiment with NCI-H23 lung is 91.5% (inactive); in the experiment on NCI-H226 lung, 86.6% (inactive); in the experiment with NCI-H322M lung, 97.9% (inactive); in the experiment with HOP-62 NSCLC it was 20.6% (inactive); in the experiment on NCI-H460 lung it was 2.91% (active); in the experiment on HOP-92 NSCLC, 80.5% (inactive). Also, the growth is 4.24% (active) in the experiment with NCI-H522 lung, 12.3% (inactive) with A549/ATCC NSCLC, 102% (inactive) in the experiment on 786-0 renal and -2.38% (active) with COLO 205 colon.

For the compound `O=c1c2c([nH]c3ccccc13)CCCC2`, the growth in the experiment with NCI-H23 lung was 100% (inactive) and 68.1% (inactive); in the experiment with NCI-H226 lung, 100% (inactive); in the experiment on NCI-H322M lung, 113% (inactive) and 77.7% (inactive); in the experiment with HOP-62 NSCLC, 98.5% (inactive) and 40.1% (inactive); in the experiment on NCI-H460 lung, 99.8% (inactive) and 22.8% (inactive); with HOP-92 NSCLC it was 83.9% (inactive) and 52.4% (inactive). For the same compound, the growth with NCI-H522 lung is 92.4% (inactive) and 37.6% (inactive); in the experiment with A549/ATCC NSCLC, 93.8% (inactive) and 56.3% (inactive); in the experiment on 786-0 renal it was 107% (inactive) and 74.3% (inactive); in the experiment on COLO 205 colon, 94.5% (inactive) and 8.36% (active).

As for `CCOC(=O)c1cnn(-c2ccc(S(N)(=O)=O)cc2)c1N`, the growth with NCI-H23 lung is 95.5% (inactive); in the experiment with NCI-H226 lung, 92% (inactive); in the experiment with NCI-H322M lung, 99.8% (inactive); with HOP-62 NSCLC, 95.9% (inactive); in the experiment on NCI-H460 lung it was 104% (inactive); in the experiment with HOP-92 NSCLC it was 105% (inactive). Moreover, the growth with NCI-H522 lung is 96.2% (inactive); in the experiment on A549/ATCC NSCLC, 103% (inactive); in the experiment on 786-0 renal it was 95.6% (inactive); in the experiment on COLO 205 colon, 140% (inactive).

The record behind these values is PubChem BioAssay (NCI).
